{"source": "PubChem BioAssay AID1159580", "about": "(chemical genetic matrix, 2015)", "assay": "chemical genetic growth profiling, strain panel (AID 1159580);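 further: tested at 20 µM; growth read once vehicle control cultures reached saturation at 30 °C; 1 = growth at the plate median or of vehicle wells; lower values mean less growth of the strain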", "details": "S. cerevisiae deletion strains, growth OD", "note": "“And” between values parts separate entries of the source, which are not always exact repeats. Identical values can stand only once. The campaign covered roughly 5,500 compounds. About 2,000 (36%) were called active. Roughly 18% stayed inconclusive and do not appear here. This is one part of the list. A number with no mark means an inactive call. No stated cut-off is given here; in the data, active means normalized growth mostly below about 0.91 (no sharp cut-off); inconclusive means no clear call, values can overlap the other calls; inactive means mostly above about 0.92.", "data": [{"compound": "c1ccc(CC2=NCCN2)cc1", "values": [{"measurement": "normalized growth", "setting": "locus YAL013W, strain DEP1, active compounds read low", "value": 1.01}, {"measurement": "normalized growth", "setting": "locus YAL021C, strain ccr4, active compounds read low", "value": 1.01}, {"measurement": "normalized growth", "setting": "locus YAL026C, strain drs2, active compounds read low", "value": 1.03}, {"measurement": "normalized growth", "setting": "locus YAL030W, strain snc1, active compounds read low", "value": 1.01}, {"measurement": "normalized growth", "setting": "locus YBL061C, strain skt5, active compounds read low", "value": 1.01}, {"measurement": "normalized growth", "setting": "locus YBR009C, strain hhf1, active compounds read low", "value": 0.998}, {"measurement": "normalized growth", "setting": "locus YBR021W, strain FUR4, active compounds read low", "value": 0.861}, {"measurement": "normalized growth", "setting": "locus YBR023C, strain chs3, active compounds read low", "value": 1.01}, {"measurement": "normalized growth", "setting": "locus YBR171W, strain sec66, active compounds read low", "value": 1.03}, {"measurement": "normalized growth", "setting": "locus YBR229C, strain ROT2, active compounds read low", "value": 0.983}, {"measurement": "normalized growth", "setting": "locus YBR231C, strain swc5, active compounds read low", "value": 1.01}, {"measurement": "normalized growth", "setting": "locus YBR279W, strain paf1, active compounds read low", "value": 1.01}, {"measurement": "normalized growth", "setting": "locus YCL011C, strain gbp2, active compounds read low", "value": 1.02}, {"measurement": "normalized growth", "setting": "locus YCL016C, strain dcc1, active compounds read low", "value": 1}, {"measurement": "normalized growth", "setting": "locus YCL029C, strain bik1, active compounds read low", "value": "0.887 (active)"}, {"measurement": "normalized growth", "setting": "locus YCL061C, strain MRC1, active compounds read low", "value": 1.02}, {"measurement": "normalized growth", "setting": "locus YCL069W, strain vba3, active compounds read low", "value": 1.03}, {"measurement": "normalized growth", "setting": "locus YCR088W, strain abp1, active compounds read low", "value": 1.01}, {"measurement": "normalized growth", "setting": "locus YDL005C, strain med2, active compounds read low", "value": 1.02}, {"measurement": "normalized growth", "setting": "locus YDL035C, strain GPR1, active compounds read low", "value": 0.963}, {"measurement": "normalized growth", "setting": "locus YDL040C, strain nat1, active compounds read low", "value": 1}, {"measurement": "normalized growth", "setting": "locus YDL074C, strain BRE1, active compounds read low", "value": 1}, {"measurement": "normalized growth", "setting": "locus YDL101C, strain DUN1, active compounds read low", "value": 0.987}, {"measurement": "normalized growth", "setting": "locus YDL134C, strain PPH21, active compounds read low", "value": 0.99}, {"measurement": "normalized growth", "setting": "locus YDL185W, strain tfp1, active compounds read low", "value": "0.816 (active)"}, {"measurement": "normalized growth", "setting": "locus YDL192W, strain arf1, active compounds read low", "value": 0.952}, {"measurement": "normalized growth", "setting": "locus YDR001C, strain nth1, active compounds read low", "value": 1.01}, {"measurement": "normalized growth", "setting": "locus YDR069C, strain doa4, active compounds read low", "value": 1}, {"measurement": "normalized growth", "setting": "locus YDR101C, strain arx1, active compounds read low", "value": "0.903 (active)"}, {"measurement": "normalized growth", "setting": "locus YDR137W, strain rgp1, active compounds read low", "value": 1.03}, {"measurement": "normalized growth", "setting": "locus YDR150W, strain NUM1, active compounds read low", "value": 0.983}, {"measurement": "normalized growth", "setting": "locus YDR159W, strain sac3, active compounds read low", "value": 0.977}, {"measurement": "normalized growth", "setting": "locus YDR162C, strain NBP2, active compounds read low", "value": 0.967}, {"measurement": "normalized growth", "setting": "locus YDR195W, strain ref2", "value": 1.02}, {"measurement": "normalized growth", "setting": "locus YDR297W, strain sur2, active compounds read low", "value": 1.01}, {"measurement": "normalized growth", "setting": "locus YDR318W, strain mcm21, active compounds read low", "value": "0.893 (active)"}, {"measurement": "normalized growth", "setting": "locus YDR334W, strain swr1, active compounds read low", "value": 1.02}, {"measurement": "normalized growth", "setting": "locus YDR335W, strain msn5, active compounds read low", "value": 1}, {"measurement": "normalized growth", "setting": "locus YDR388W, active compounds read low", "value": "0.923 (active)"}, {"measurement": "normalized growth", "setting": "locus YDR392W, strain spt3, active compounds read low", "value": 0.933}, {"measurement": "normalized growth", "setting": "locus YDR502C, strain sam2, active compounds read low", "value": "0.91 (active)"}, {"measurement": "normalized growth", "setting": "locus YEL003W, strain gim4, active compounds read low", "value": 1.01}, {"measurement": "normalized growth", "setting": "locus YEL037C, strain rad23, active compounds read low", "value": 1.02}, {"measurement": "normalized growth", "setting": "locus YEL061C, strain CIN8 (second series), active compounds read low", "value": 1.01}, {"measurement": "normalized growth", "setting": "locus YEL061C, strain CIN8, active compounds read low", "value": 0.987}, {"measurement": "normalized growth", "setting": "locus YER015W, strain faa2, active compounds read low", "value": 1.01}, {"measurement": "normalized growth", "setting": "locus YER016W, strain bim1, active compounds read low", "value": 1.04}, {"measurement": "normalized growth", "setting": "locus YER110C, active compounds read low", "value": 0.929}, {"measurement": "normalized growth", "setting": "locus YER111C, strain swi4, active compounds read low", "value": 1.02}, {"measurement": "normalized growth", "setting": "locus YER155C, strain BEM2 (second series), active compounds read low", "value": 1.02}, {"measurement": "normalized growth", "setting": "locus YER155C, strain BEM2, active compounds read low", "value": "0.891 (active)"}, {"measurement": "normalized growth", "setting": "locus YER167W, strain BCK2, active compounds read low", "value": 0.939}, {"measurement": "normalized growth", "setting": "locus YFR010W, strain ubp6, active compounds read low", "value": 1.01}, {"measurement": "normalized growth", "setting": "locus YGL078C, strain dbp3, active compounds read low", "value": "0.806 (active)"}, {"measurement": "normalized growth", "setting": "locus YGL086W, strain mad1, active compounds read low", "value": 0.955}, {"measurement": "normalized growth", "setting": "locus YGL167C, strain pmr1, active compounds read low", "value": 1.02}, {"measurement": "normalized growth", "setting": "locus YGL173C, strain kem1, active compounds read low", "value": 0.998}, {"measurement": "normalized growth", "setting": "locus YGL227W, strain vid30, active compounds read low", "value": 1.03}, {"measurement": "normalized growth", "setting": "locus YGL240W, strain doc1, active compounds read low", "value": 0.97}, {"measurement": "normalized growth", "setting": "locus YGL248W, strain PDE1, active compounds read low", "value": 0.996}, {"measurement": "normalized growth", "setting": "locus YGL253W, strain hxk2, active compounds read low", "value": 1.01}, {"measurement": "normalized growth", "setting": "locus YGR078C, strain PAC10, active compounds read low", "value": 0.988}, {"measurement": "normalized growth", "setting": "locus YGR135W, strain pre9, active compounds read low", "value": 0.937}, {"measurement": "normalized growth", "setting": "locus YGR229C, strain SMI1, active compounds read low", "value": 1.01}, {"measurement": "normalized growth", "setting": "locus YGR252W, strain gcn5, active compounds read low", "value": 0.898}, {"measurement": "normalized growth", "setting": "locus YHR013C, strain ard1, active compounds read low", "value": 1.02}, {"measurement": "normalized growth", "setting": "locus YHR027C, strain rpn1, active compounds read low", "value": 1.02}, {"measurement": "normalized growth", "setting": "locus YHR030C, strain SLT2, active compounds read low", "value": "0.976 and 0.967"}, {"measurement": "normalized growth", "setting": "locus YHR079C, strain IRE1 (second series), active compounds read low", "value": "0.865 (active)"}, {"measurement": "normalized growth", "setting": "locus YHR079C, strain IRE1, active compounds read low", "value": 0.961}, {"measurement": "normalized growth", "setting": "locus YHR094C, strain hxt1, active compounds read low", "value": "0.9 (active)"}, {"measurement": "normalized growth", "setting": "locus YHR129C, strain ARP1, active compounds read low", "value": 0.958}, {"measurement": "normalized growth", "setting": "locus YHR142W, strain chs7, active compounds read low", "value": 1.02}, {"measurement": "normalized growth", "setting": "locus YHR200W, strain rpn10, active compounds read low", "value": "0.91 (active)"}, {"measurement": "normalized growth", "setting": "locus YIL066C, strain RNR3, active compounds read low", "value": 0.987}, {"measurement": "normalized growth", "setting": "locus YIL073C, strain SPO22, active compounds read low", "value": 1.01}, {"measurement": "normalized growth", "setting": "locus YIL125W, strain kgd1, active compounds read low", "value": "0.787 (active)"}, {"measurement": "normalized growth", "setting": "locus YIR030C, strain dcg1, active compounds read low", "value": "0.899 (active)"}, {"measurement": "normalized growth", "setting": "locus YJL092W, strain hpr5, active compounds read low", "value": 1.01}, {"measurement": "normalized growth", "setting": "locus YJL095W, strain BCK1 (second series), active compounds read low", "value": 1.01}, {"measurement": "normalized growth", "setting": "locus YJL095W, strain BCK1, active compounds read low", "value": "1.01 and 0.968"}, {"measurement": "normalized growth", "setting": "locus YJL115W, strain asf1, active compounds read low", "value": 1.02}, {"measurement": "normalized growth", "setting": "locus YJL129C, strain trk1, active compounds read low", "value": 1.03}, {"measurement": "normalized growth", "setting": "locus YJL134W, strain LCB3, active compounds read low", "value": 0.969}, {"measurement": "normalized growth", "setting": "locus YJL154C, strain vps35, active compounds read low", "value": 1.01}, {"measurement": "normalized growth", "setting": "locus YJL164C, strain tpk1, active compounds read low", "value": 1.02}, {"measurement": "normalized growth", "setting": "locus YJL166W, strain qcr8, active compounds read low", "value": 1.03}, {"measurement": "normalized growth", "setting": "locus YJL168C, strain set2, active compounds read low", "value": "0.915 (active)"}, {"measurement": "normalized growth", "setting": "locus YJL187C, strain SWE1 (second series), active compounds read low", "value": 0.988}, {"measurement": "normalized growth", "setting": "locus YJL187C, strain SWE1, active compounds read low", "value": 1.02}, {"measurement": "normalized growth", "setting": "locus YJR043C, strain POL32, active compounds read low", "value": 0.939}, {"measurement": "normalized growth", "setting": "locus YJR066W, strain TOR1, active compounds read low", "value": 0.935}]}]}
